The list is not random: actives were taken first. Their share in the collection is about 0.51%.
Vif-A3G inh: blocks the Vif interaction with human APOBEC3G. Q9HC16. HeLa A3G-eYFP + Vif (tagged APOBEC3G with the HIV-1 protein that degrades it), YFP fluorescence, overnight. Potency, µM (series often up to 46.1 µM), without a hit: top-dose activity, negative = active, actives largely listed as inhibitors. actives 0.076% (n = 410,000); also: % is scaled to controls: 0 for no effect and ±100 for the full control effect; nearly all actives have a fitted effect of over 60% in size
Target sequence (Q9HC16 whole entry, looked up): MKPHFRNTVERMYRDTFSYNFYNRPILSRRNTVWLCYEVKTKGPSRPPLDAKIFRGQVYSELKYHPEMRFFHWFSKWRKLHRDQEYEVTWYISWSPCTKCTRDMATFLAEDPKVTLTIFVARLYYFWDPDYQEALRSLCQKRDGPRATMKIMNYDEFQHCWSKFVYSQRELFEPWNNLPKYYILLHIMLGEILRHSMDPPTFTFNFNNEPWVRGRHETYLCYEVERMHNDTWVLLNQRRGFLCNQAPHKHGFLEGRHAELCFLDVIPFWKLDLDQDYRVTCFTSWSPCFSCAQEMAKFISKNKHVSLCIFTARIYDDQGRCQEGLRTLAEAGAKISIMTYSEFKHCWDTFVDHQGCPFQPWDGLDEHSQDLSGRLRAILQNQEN
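Read-out is eYFP fluorescence (Ex 488/Em 500-530) from Vif-expressing HeLa A3G-eYFP cells; more signal means A3G escaped Vif-mediated degradation. Cells plated overnight, compound pinned in, incubated overnight at 37 deg C.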
Vif-APOBEC3F blk: blocks the Vif interaction with APOBEC3F; HeLa A3F-eYFP + Vif (tagged APOBEC3F with the HIV-1 protein that degrades it), YFP fluorescence increase; Potency, µM (titrated, usually from 46.1 µM), for inactives: at the highest dose activity, negative = active; actives 0.2% (n = 390,000); also: % of control where 0% means no effect; nearly all actives have a fitted effect of over 65% in size
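HeLa cells stably expressing A3F-eYFP plus Vif, plated and incubated overnight at 37 deg C, then exposed to compounds overnight at 37 deg C. Blocked degradation read as raised yellow fluorescence (Ex 488/Em 500-530).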
PINK1 modulator: modulators of PINK1 expression; PINK1 immunofluorescence, high-content cytometry, 24 h; Potency, µM (doses to about 76.6 µM), inactives show at the highest dose activation (PINK1 increase), most hits filed as activators; actives 0.2% (n = 410,000); active = well fitted activation curve with a large enough effect; inconclusive = small, poorly fitted or top-dose-only effect; cell line not stated here; also: % of control where 0% means no effect; nearly all actives have a fitted effect of over 65% in size
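Fluorescence from anti-PINK1 antibody, together with nuclear and cell stains, was scanned on a laser-scanning cytometer. Before staining, stable-line cells were incubated 24 hours with compounds at 5 concentrations; primary antibody 12 h at 10 degrees C.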
Epigenetic derep: derepresses silenced GFP reporter in murine cells; murine LDR cells, GFP reporter derepression, 30 h; Potency, µM (top dose mostly 53.9 µM), inactives show at the highest dose GFP activation, actives largely listed as activators; actives 0.2% (n = 280,000); AID 1865; also: % of control where 0% means no effect; nearly all actives have a fitted effect of over 60% in size
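Readout is the number of GFP-expressing murine LDR cells, counted by cytometry following washing. Cells were treated with compound for 30 h at 37 C; the stably integrated CMV-GFP locus is normally silent.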
* marks the source's active call; other numbers are inactive results; ? = inconclusive; · = not tested or not shown. Unless noted, calls follow the shape of the dose curve; as a rule, active = well fitted curve in the direction sought with a large enough effect; inconclusive = small, poorly fitted or top-dose-only effect, or another doubt; inactive = no such curve, though single readings can be large; an effect the other way counts as inactive or inconclusive. Potency is read from the fitted curve at half-maximal effect.

SMILES	Vif-A3G inh	Vif-APOBEC3F blk	PINK1 modulator	Epigenetic derep
O=[N+]([O-])c1ccc(O)c2ncccc12	-0.3%	?	-0.3%	6.31µM*
CCN1/C(=C/c2ccc3ccccc3[n+]2CC)C=Cc2ccccc21	?	12.6µM*	?	?
Cc1cnc(C)c(-c2cccc3c2OC(CNC(=O)/C=C/c2ccncc2)C3)n1 (stereo unspecified)	·	·	-0.4%	·
Cc1ccc(NC(=O)CO/N=C/c2ccc(N(C)C)cc2)cc1	?	25.1µM*	10.2%	?
CC(=O)Nc1sc2c(c1C#N)CCN(Cc1ccccc1)C2	0.7%	-8.5%	1.1%	·
CC(C)C(NS(C)(=O)=O)c1nnc2n1CCN(Cc1ccc(C#CC(C)(C)O)cc1)CC2 (stereo unspecified)	·	·	1.1%	·
CCCNC(=O)Cn1c(=O)/c(=C\c2ccc(-c3ccc([N+](=O)[O-])cc3)o2)s/c1=C\C(=O)C(C)(C)C	2.1%	-393.7%	?	0.199µM*
COC(=O)c1sccc1S(=O)(=O)N1CCC(n2c(CC3CCCC3)nc3cccnc32)CC1	·	·	2.1%	·
O=C(NCc1nnc2n1CCN(Cc1cc(F)cc(F)c1)CC2)c1cccc(F)c1	·	·	4.2%	·
CS(=O)(=O)Nc1cccc(C2=NN(S(C)(=O)=O)C(c3ccc4c(c3)OCO4)C2)c1 (stereo unspecified)	?	-16.3%	2.4%	5.5%
Cc1cc(Br)ccc1NC(=S)Nc1cccc([N+](=O)[O-])c1	-0.8%	1.8%	39.8µM*	-0.9%
Cc1cccn2c(=O)c(/C=C(\C#N)c3nc4ccccc4s3)c(Oc3ccc(Br)cc3)nc12	4.0%	7.2%	4.0%	0.0%
CCN(Cc1ccccc1)c1ccc(/C=C(\C#N)c2ccccn2)cc1	-12.0%	22.4µM*	6.8%	?
CC(C)(CC(=O)NCc1ccc(Cl)cc1Cl)CC1=NS(=O)(=O)c2ccccc2N1	-7.3%	-0.4%	44.7µM*	0.8%
COc1ccc(OC)c(C2C3CN(C(C)C)CC=C3C(C#N)=C(N)C2(C#N)C#N)c1 (stereo unspecified)	-13.2%	-14.7%	39.8µM*	-1.0%
Cn1c(=O)c2c(nc(SCC(=O)N3c4ccccc4CCc4ccccc43)n2C)n(C)c1=O	1.3%	-7.0%	10µM*	0.0%
O=c1c(O)c(-c2ccccc2)oc2cccc(O)c12	·	·	0.6%	5.3%
N#C/C(=C/c1ccc(N2CCCCC2)o1)C(=O)Nc1ccc2ccccc2c1	8.9%	-6.2%	7.08µM*	2.51µM*
CCC1CN(CCNC(=O)c2ccc3c(c2)OCCO3)Cc2cc(OC)ccc2O1 (stereo unspecified)	·	·	0.5%	·
COc1ccc2[nH]cc(/C=C/c3cc[n+](C)cc3)c2c1	11.2µM*	12.6µM*	?	·
Cc1cccc(C(=O)NCc2nc(-c3cccc(NC(=O)c4ccoc4C)c3)oc2C)n1	·	·	0.3%	·
CCCCN1/C(=C/c2ccc3ccccc3[n+]2CC)Sc2ccccc21	?	?	11.2µM*	3.16µM*
O=C1c2ccccc2C2=Nc3ccccc3SC(c3cccc(F)c3)C12 (stereo unspecified)	0.4%	-3.6%	39.8µM*	1.0%
COc1cc(-c2cc(C)c3c(OC)ccc(OC)c3n2)cc2c1OCCN(C(=O)Cn1nc(C)cc1C)C2	·	·	-0.3%	·
COc1cc(CN2CCc3nnc(C(NS(C)(=O)=O)C(C)C)n3CC2)ccc1F (stereo unspecified)	·	·	0.0%	·
SMILES	Vif-A3G inh	Vif-APOBEC3F blk	PINK1 modulator	Epigenetic derep
Cc1c(C(=O)N(C)C2CCOC2)sc2ncnc(NCc3ccc4c(c3)OCO4)c12 (stereo unspecified)	·	·	0.0%	·
CS(=O)(=O)N1N=C(c2ccccc2)CC1c1ccc2c(c1)OCO2 (stereo unspecified)	10µM*	?	22.3%	-3.2%
CCc1ccc(Oc2nc3c(C)cccn3c(=O)c2/C=C(\C#N)c2nc3ccccc3[nH]2)cc1	-1.1%	-28.6%	?	11.2µM*
COC(=O)c1ccccc1-c1cc(C)cc2c1OC(CNC(=O)c1cnc(C)cn1)C2 (stereo unspecified)	·	·	0.8%	·
C=C1C(=O)C=C2CN(C(=O)c3ccccc3)[C@@](Cc3ccc(F)cc3)(C(=O)OC)[C@@H]12	7.08µM*	-9.8%	6.9%	11.6%
CSc1nccc(-c2cc(Cl)c3c(c2)CC(CNC(=O)c2ccc(C)nc2)O3)n1 (stereo unspecified)	·	·	1.9%	·
O=C(Nc1sc2c(c1C(=O)NCc1ccco1)CCCC2)c1cc(=O)c2cc(Cl)ccc2o1	-10.9%	?	39.8µM*	11.1%
OCCCn1c(C2CCCN2c2nc(-c3ccc(Cl)cc3)cs2)nc2cc(Cl)c(Cl)cc21 (stereo unspecified)	-2.1%	22.4µM*	3.9%	·
